Screens: PubChem BioAssay, Sanford-Burnham Center for Chemical Genomics
H9c2 protect: myocardial damage modulation in H9c2 cells; H9c2 cardiomyocytes, H2O2 injury protection, ATPLite, 2 h; protection from H2O2 cell death, % at 20 µM; 360,000 compounds, 0.63% hits;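 active = compounds giving at least 50% protection of heart cells from peroxide-induced death in the single-dose screen, raw or plate-pattern-corrected value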;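 also: 0% = DMSO wells with peroxide and 100% = DMSO wells without peroxide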
H9c2 TAG inh: inhibitors of triacylglycerol accumulation; H9c2 cells, Nile Red lipid (TAG) fluorescence; cells loaded with 200 µM oleic acid; 230,000 compounds, 0.66% hits; inhibition, % at 12.5 µM;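 active = pattern-corrected inhibition of lipid staining of at least 50% with the nuclear-stain viability signal not falling by more than 50%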;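 also: 0% = DMSO wells and 100% = triacsin C control wells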
CRFBP-R2 agonist: agonists of human CRF-binding protein/CRF-R2 receptor complex; HEK293 CRF-R2/CRF-BP, calcium dye fluorescence (FLIPR); percent of saturating CRF peptide response; activation, % at 13.2 µM; 350,000 compounds, 0.46% hits;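 active = activation of at least 50%, plus an integration ratio under a set limit after plate pattern correction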;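 also: plate controls were neutral control wells without compound for no effect and CRF at EC100 for full effect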
CRFR2-BP antag: antagonists of CRF-binding protein/CRF-R2 receptor complex | HEK293 CRF-R2/CRF-BP, CRF-induced calcium fluorescence | inhibition, % at 11.8 µM | 350,000 compounds, 0.59% hits;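 active = inhibition of the ligand-induced calcium signal above about 50% at the single tested concentration, limit read from the data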
SKN-1 inh: C. elegans SKN-1 inhibition; inhibition, % at 21.8 µM; AID 624304; C. elegans VP596 Pgst-4::GFP/RFP ratio, acrylamide-induced, 24 h; 360,000 compounds, 0.49% hits;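 active = interference check ratio from 0.5 to 1.5 plus GFP to RFP signal ratio inhibition reaching or exceeding a fixed threshold, cut at about 30% in these data, passing the limit was not always enough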
hiPSC survival: increases survival of single human iPS cells. hiPSC single-cell survival, ATPlite luminescence; 100% = ROCK inhibitor wells, 0% = DMSO. survival enhancement, % at 20 µM. 360,000 compounds, 0.044% hits; in the data active = survival enhancement above about 18%;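 also: cells exposed to compounds for 16 hours before the ATP read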
Starred values were filed as active, the others as inactive; x = no result shown. Most compounds without a hit are left out; they make up all but 2.5% or so of the library.

SMILES	H9c2 protect	H9c2 TAG inh	CRFBP-R2 agonist	CRFR2-BP antag	SKN-1 inh	hiPSC survival
O=C(NCC(c1cccnc1)N1CCN(c2ccc(F)cc2)CC1)c1ccc2c(c1)OCO2 (stereo not drawn)	2	-7	-2	27	42*	4
CCOC(=O)SC1=N/C(=C\c2ccc(N(C)C)cc2)C(=O)S1	-1	x	44	-52	41*	6
CC(=O)CC1c2ccccc2C=C(c2ccsc2)N1c1ccc(-c2cccs2)cc1 (stereo not drawn)	x	x	x	x	3	-1
CCOc1cc(S(=O)(=O)n2cc(-c3ccc(F)cc3)c(N)n2)cc(OCC)c1OCC	-9	-5	1	3	2	-1
CC1CCCCN1C(C(=O)O)c1ccccc1 (stereo not drawn)	3	11	-1	65*	0	0
CCCCN(C)C(=O)c1cc2c(Cl)nc3ccccc3c2s1	12	x	-2	-2	7	0
C=CCOc1ccc(C=Nc2ccc(OC)cc2)c(O)c1	63*	-16	-1	-108	-16	-1
CCc1nc2oc3ccccc3c(=O)c2c(=O)n1-c1ccc(C)cc1	-1	5	0	9	28	0
c1ccc(CN2CCN(c3nc(NCc4ccco4)c4ccccc4n3)CC2)cc1	-18	x	1	-11	4	30*
Cc1cc(F)ccc1C(O)c1ncc(-c2cccc3ccccc23)[nH]1 (stereo not drawn)	-2	-14	x	x	12	2
COc1ccc(C2Nc3ccccc3C(=O)N2Cc2ccco2)cc1CN1C(=O)c2ccccc2C1=O (stereo not drawn)	2	2	-3	-23	4	0
COc1cccc(-c2oc3c(c2-c2ccc(OC)nc2)C(O)CCC3)c1 (stereo not drawn)	x	x	x	x	6	0
CC(C)CC(=O)Nc1nnc(S(=O)(=O)N(C)Cc2ccco2)s1	-2	x	-1	-9	14	0
CCOC(=O)N1CCN(C(=O)CSc2nc3ccccc3c(=O)n2-c2ccccc2)CC1	52*	5	-1	-9	2	-2
Cc1ccc(Cl)cc1NC(=O)CN1CCN(S(=O)(=O)N2CCC(C)CC2)CC1	-4	x	0	5	-4	0
COC(=O)c1ccc(CSc2ccc3nnc(-c4cccc(F)c4)n3n2)o1	105*	7	-6	32	-2	2
CC(OC(=O)Cn1[nH]c(=O)c2ccccc2c1=O)C(=O)Nc1ccc(F)cc1 (stereo not drawn)	62*	13	2	-19	12	0
CC(=O)Nc1ccc(NC(=S)NC(=O)c2cc3ccccc3o2)cc1	-4	-17	-4	-7	-6	-1
COc1ccc(CN(C)CC(O)COc2ccc(C(=O)c3ccccc3)cc2)c(OC)c1OC (stereo not drawn)	1	x	1	-17	-21	0
COC(=O)c1ccc(CSc2nc3ccccc3c(=O)n2-c2ccccc2)o1	-10	5	0	53*	-2	3
COc1ccccc1N1CCN(c2ncc(C(=O)N3CCN(c4cccc(Cl)c4)CC3)c3ccccc23)CC1	-18	x	115*	-290	-5	0
O=C(NS(=O)(=O)c1ccc2ccc(S(=O)(=O)NCCSc3ccccc3)cc2c1)c1cccc2ccccc12	x	x	x	x	2	1
COc1ccc(/C=c2\s/c(=C(/C#N)C(=O)NCc3ccco3)n(-c3ccccc3)c2=O)cc1	6	x	25	-73	0	-2
Cc1ccc(S(=O)(=O)N2CCC3(CC2)OCCO3)cc1	-3	14	1	12	2	0
CCC(CC)C(=O)N(C)c1c(C)nc2c(OCC(=O)C(C)(C)C)cccn12	2	10	x	x	17	-2
SMILES	H9c2 protect	H9c2 TAG inh	CRFBP-R2 agonist	CRFR2-BP antag	SKN-1 inh	hiPSC survival
Cc1onc(-c2ccccc2)c1C(=O)NNC(=S)NC(=O)c1ccc(Cl)cc1Cl	5	x	217*	-137	4	-1
CCn1c(CCNC(=O)c2ccc(OC)cc2)nnc1SCc1ccc(Cl)c(Cl)c1	-11	x	136*	-150	4	0
COc1cccc(OC)c1-c1nn2c(-c3ccco3)nnc2s1	54*	x	0	-28	-14	0
Cc1ccc2nc(C)cc(C(=O)OCC(=O)Nc3c(C)n(C)n(-c4ccccc4)c3=O)c2c1	-5	-5	-5	10	1	0
CCN(CC)CCn1c(=S)[nH]c2ccc(Br)cc2c1=O	0	-24	3	-18	-3	-1
O=C(OCCN1C(=O)c2cccc3c(N4CCOCC4)ccc(c23)C1=O)c1cccc(Cl)c1	x	x	175*	-169	x	x
Cc1cc2c(N=O)c(NO)ccc2[nH]1	57*	x	2	-2	9	-2
O=c1[nH]c(CSc2nnc(-c3cccnc3)n2C2CCCCC2)nc2ccccc12	89*	x	0	0	6	-1
O=C(CC1SC(=NCc2ccccc2)NC1=O)Nc1ccccc1 (stereo not drawn)	3	-3	-3	5	7	5
COc1ccc(CCNC(=O)/C=C/c2ccco2)cc1OC	4	x	0	2	-20	0
CCN(Cc1ccncc1)C(=O)c1ccc(Br)o1	1	-10	0	-13	14	-1
Cc1ccc2oc(=O)c(/C=C(\O)c3sc(C)nc3C)nc2c1	11	x	123*	-106	0	2
O=C(CN1CCCCCC1)Nc1ccccc1F	-2	14	1	1	-4	2
CC(=O)c1cc(F)c(N2CCN(C(=O)C(C)(C)C)CC2)cc1C	-2	8	-5	74*	-14	2
CS(=O)(=O)N(Cc1ccc(C(=O)NCCSc2ccccn2)cc1)c1ccccc1	62*	x	28	2	-2	0
COc1ccccc1-c1cnc(C(O)c2cc(C)c(OC)c(C)c2)[nH]1 (stereo not drawn)	-4	8	x	x	-14	-1
COc1ccc([N+](=O)[O-])cc1N(CC(=O)NCCCOC(C)C)S(C)(=O)=O	5	2	-2	60*	16	-1
CC1(c2nnnn2-c2ccc3c(c2)OCCO3)CCC(=O)N1C1CCN(Cc2ccccc2)CC1 (stereo not drawn)	x	x	x	x	-5	0
Cn1cccc1Cc1nnc(SCC(=O)NCc2ccccc2)n1-c1ccc(F)cc1	19	x	-2	4	-7	0
Cc1nc(OCc2ccccc2)c2ccccc2n1	51*	-10	0	4	8	2
CN(CC(=O)Nc1ccc(F)cc1)C(=O)CCc1nc2ccccc2c(=O)[nH]1	60*	4	5	14	-4	0
O=CN/N=C/c1c(O)ccc2ccccc12	30	44	88*	-62	-22	0
N#Cc1ccc(CSC2=NCCN2)cc1	-4	9	-1	104*	-7	3
CC1=Nc2ccccc2/C1=C\c1nc(-c2ccccc2)oc1O	-6	-1	10	-15	-6	0
